Molecules are shown by their SMILES. About 83,000 compounds went through this panel and 20% of them were active in at least one assay; those are over-represented in the sample as a whole.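 How to read the values: 0–100, growth inhibition (40 = 60% inhibited); 0, no net growth; -100 to 0, cell death (-40 = 40% of starting cells died; -100 = all dead).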 The source made the active and inactive calls.

The subject of the assay is MCF7 breast. Briefly: NCI-60 one-dose screen, 48 h (100 = growth as untreated, 0 = no growth, -100 = all killed). To be noted: 10 µM. How it is done: Growth inhibition of the MCF7 human tumor cell line is measured as a screen for anti-cancer activity. Cells are grown in 96 well plates and exposed to the test compound for 48 hours. Compounds are tested at a single concentration, which is 10^-5 M for most compounds. The reported endpoint is percent growth (GI% or GIPRCNT), where numbers from 0 - 100% represent growth inhibition, and numbers from -100% - 0 represent cell death. For example, a value of 40 represents 60% growth inhibition. A value of 0 means no net growth occurred over the course of the experiment. A value of -40 indicates 40% of cells at the beginning of the experiment died by the end of the experiment. A value of -100 means all cells are dead at the end of the experiment.
NCI-60 Human Tumor Cell Lines Screen was performed using the standard one-dose NCI protocol, which is described in more detail at https://dtp.cancer.gov/discovery_development/nci-60/default.htm.
Compounds with GIPRCNT values below 10 were considered active. Activity score was based on GIPRCNT using the following formula: […]
Score is 0 for GIPRCNT values of 100 or above, 50 for GIPRCNT values of 0, and 100 for GIPRCNT values of -100.
Consider `O=C1c2ccccc2-c2c1c1cccnc1c(=O)n2C[C@H](O)CO`, for which the growth was 25.5% (inactive). As to `S=C(SSC(=S)N(c1ccccc1)c1ccccc1)N(c1ccccc1)c1ccccc1`, the growth was 98.8% (inactive). Then `Cc1cn(-c2cccc(NC(=O)c3ccc(C)c(Nc4nccc(-c5cccnc5)n4)c3)c2)cn1`, with -24.6% (active); and `CC1/C=C/C=C/C=C/C=C/C=C/C=C/C=C/C(O[C@@H]2O[C@H](C)[C@H](O)[C@@H](O)[C@@H]2N)CC(O)C(C(=O)O)C(O)CC(=O)CC(O)CC(O)CC(O)CC(=O)CCCC(=O)CC(=O)OC1C(C)CC(C)C(O)CC(=O)c1ccc(N)cc1` (stereo not given in full), with -87% (active). Consider `CCCCC(CC)CN=C(N)NC(N)=NCCCCCCN=C(N)NC(N)=NCC(CC)CCCC` (stereo not given), for which the growth was -75.7% (active). Then `NS(=O)(=O)Oc1ccc(NC(=O)C2CCCCCC2)cc1`, with 97.7% (inactive); and `C=C/C(C)=C/C[C@]1(C)[C@H](C)[C@@H](OC(=O)CCC)[C@H](O)[C@@]23C(=C[C@H](OC)C[C@@H]12)[C@@H](OC(=O)CCC)O[C@H]3OC(C)=O`, with 9.34% (active). For `CCCCN(CCCC)C(=O)[C@H](CC)[C@@H]1CC[C@@H](C)[C@@H]([C@H](C)[C@@H](O)[C@@H](C)C(=O)[C@H](CC)C2O[C@]3(C=CC(=O)[C@]4(CC[C@@](C)([C@H]5CC[C@](O)(CC)[C@H](C)O5)O4)O3)[C@H](C)C[C@@H]2C)O1` (stereo not given in full), the growth is 16.2% (inactive). As to `COc1ccc(-c2cc(-c3ccc(Cl)cc3)nc(SCCCC(=O)NO)n2)cc1OC`, the growth is 1.13% (active). `CCOC(=O)c1cc(C(=O)c2cc(OC)c(OC)c(OC)c2)n2ccc(-c3cc[n+](CC(=O)c4cc(OC)c(OC)c(OC)c4)cc3)cc12`: the growth was -29.3% (active). Consider `Cc1ccc(NCCNCC(C)(C)O)c2c(=O)c3ccc(Cl)cc3sc12`, for which the growth is -73.2% (active).

For `S=C(NCc1ccccc1)NCc1ccccc1`, the growth was 96.3% (inactive). For `CCOC(=O)N/N=C/c1ccc(OC)c(OC)c1`, the growth is 98.7% (inactive). Turning to `OC(CNc1ccnc2cc(Cl)ccc12)CNC1CCCCC1` (stereo not given), the growth is 75.7% (inactive).

For the molecule `O=C(CI)OCC(COC(=O)CI)OC(=O)CI`, the growth is 56.1% (inactive). Then `CCCN1CN2C(=O)N3CN(CCC)CN4C(=S)N(C1)C2C34` (stereo not given), with 87.7% (inactive). Regarding `CCn1c(SCCc2ccccc2)nnc1-c1nn(-c2ccc(Cl)cc2Cl)c(-c2ccc(Cl)cc2)c1C`, the growth was 58.7% (inactive). Then `N#Cc1c(-c2ccc(Cl)cc2)cc(-c2cc(O)ccc2O)nc1N`, with 4.41% (active); and `CC(C)c1ccc(C(C)C(=O)N(CC2=C(C(C)c3ccccn3)c3ccccc3C2)C(C)C)cc1` (stereo not given), with 19.9% (inactive); and `O=[N+]([O-])c1cc(Cl)cc(Cl)c1O`, with 104% (inactive). Then `COC(=O)C1OC1c1cc([N+](=O)[O-])ccc1OC` (stereo not given), with 89.3% (inactive). For `COc1cc(-c2nn(-c3ccc(NC(=O)NCCNS(=O)(=O)c4ccc(F)cc4)cc3)cc2-c2ccncc2)ccc1Cl`, the growth was 6.49% (active). As for `CC(C)(C)OC(=O)CN1CCc2c(sc3ncnc(N/N=C/c4cccc5ccccc45)c23)C1`, the growth was -24.5% (active). In the case of `Nc1ccccc1NC(=O)c1ccc(CCCC(=O)Nc2ccc(C3CC3N)cc2)cc1` (stereo not given), the growth is 17.7% (inactive). On to `Cc1cc(O)ccc1C1=NN(c2ccc(S(C)(=O)=O)cc2)C(=O)CC1`, for which the growth was 82.8% (inactive).

Take `Cc1cc(Br)nnc1Br`: the growth was 103% (inactive).

On to `CC(=O)C1N=NCC1c1ccccc1` (stereo not given), for which the growth was 95.7% (inactive). `Cc1cccc(N=Cc2ccccc2O)c1C`: the growth was 98.8% (inactive). Take `COc1ccc(-c2nn(-c3cccc(Cl)c3)cc2-c2cc(-c3ccccc3)nc(N)n2)cc1`: the growth is 12.9% (inactive). For `Cc1c2c(nn1C(=O)c1nn(-c3ccc(Cl)cc3)cc1O)-c1ccccc1CC2`, the growth is 12.4% (inactive). On to `COc1ccc2c(c1)C(=O)/C(=C/c1ncc([N+](=O)[O-])n1C)O2`, for which the growth was 5.2% (active). Then `CCOC(=O)C1C(C(=O)OCC)C2C(=O)C3C(C(=O)OCC)C(C(=O)OCC)C3C(=O)C12` (stereo not given), with 99.8% (inactive); and `COc1ccc(C(=O)c2ccccc2CN2C(=O)c3ccccc3C2=O)cc1`, with 102% (inactive). `Cc1ccc(C(SCC(N)C(=O)O)(c2ccc(C)cc2)c2ccc(C)cc2)cc1` (stereo not given): the growth is 9.12% (active). Then `COc1cccc(CNc2cccc3cn[nH]c23)c1O`, with 71.5% (inactive); and `CS(=O)(=O)c1nccc(-c2c(-c3cccc(OCc4ccccc4)c3)nc3sccn23)n1`, with 77.4% (inactive); and `COc1ccc(CCN2CCC(Nc3nc4ccccc4n3Cc3ccc(F)cc3)CC2)cc1`, with -53.6% (active). Turning to `CCC(C)[C@H](NC(C)=O)C(=O)N[C@@H](CCCNC(=N)N)C(=O)N[C@@H](CCCCN)C(=O)N[C@@H](CC1CCC(O)CC1)C(=O)NC(C(=O)N[C@@H](CCSC)C(=O)N[C@@H](CCCNC(=N)N)C(=O)N[C@@]1(C)CCC/C=C\CCC[C@@](C)(C(=O)NC(C(=O)N[C@@H](CCC(=O)O)C(=O)N[C@@H](CC(C)C)C(=O)N[C@H](C(=O)N[C@@H](CCC(=O)O)C(N)=O)C(C)C)[C@@H](C)O)NC(=O)[C@H](CCC(N)=O)NC(=O)[C@H](CC(C)C)NC(=O)[C@H](CC(C)C)NC1=O)[C@@H](C)O` (stereo not given in full), the growth was 102% (inactive).

As to `Clc1nc2ccc(Br)cc2cc1-c1nc2ccccc2[nH]1`, the growth is 42.5% (inactive). On to `O=C(Nc1nc(-c2ccccc2)nc2c1sc(=S)n2-c1ccccc1)C(F)(F)F`, for which the growth was 87% (inactive).

Source of the values: PubChem BioAssay (NCI).
